Experimental findings from PubChem BioAssay (NCI) are described below.

Some test systems named below: NCI-H23 lung; NCI-H226 lung; NCI-H322M lung; HOP-62 NSCLC; NCI-H460 lung; HOP-92 NSCLC; NCI-H522 lung; A549/ATCC NSCLC; 786-0 renal; COLO 205 colon; DU-145 prostate; K-562 leukemia; MALME-3M melanoma; MDA-MB-231 breast; RXF 393 renal; SF-268 CNS; SF-295 CNS; SF-539 CNS; UACC-257 melanoma; M14 melanoma.
Common to all, as to test: NCI-60 one-dose screen, 48 h (100 = growth as untreated, 0 = no growth, -100 = all killed)
Holding throughout (details): 10 µM unless noted

About 83,000 compounds went through this panel and 20% of them were active in at least one assay; those are over-represented in the sample as a whole.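 For each line, cells grew in 96-well plates with the test compound present at a single concentration for 48 hours.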 A number with no mark means an inactive call. Activity calls are given as the source filed them. The calls were made as follows: active = growth percent below 10; inactive = the rest.

For the compound `O=[N+]([O-])c1cc(Br)cc2c1[nH]c1ccc(Br)cc12`, the growth in the assay with NCI-H23 lung is 58%; in the assay on NCI-H226 lung it was 53.9%; with NCI-H322M lung, 58%; in the assay with HOP-62 NSCLC, 39.2%; in the assay with NCI-H460 lung, 73.5%; with HOP-92 NSCLC, 44.2%. The growth with NCI-H522 lung was 63.5%; in the assay with A549/ATCC NSCLC, 52.3%; with 786-0 renal it was 44.3%; in the assay on COLO 205 colon, 52.1%; in the assay on DU-145 prostate it was 77.1%; in the assay with K-562 leukemia, 55.5%. The growth in the assay on MALME-3M melanoma is 66.3%; with MDA-MB-231 breast, 58.4%; in the assay on RXF 393 renal, 43.6%; in the assay on SF-268 CNS, 73.4%; with SF-295 CNS, 49.9%; with SF-539 CNS it was 84.6%. The growth in the assay on UACC-257 melanoma was 88.7%; in the assay with M14 melanoma it was 70.5%.
For `COc1cc(N2CCC(N(C)C)CC2)ccc1Nc1ncc(Cl)c(Nc2ccccc2P(C)(C)=O)n1`, the growth is 5.53% (active) with NCI-H23 lung; -44.3% (active) in the assay on NCI-H226 lung; -9.57% (active) in the assay on NCI-H322M lung; -4.93% (active) with HOP-62 NSCLC; 7% (active) with NCI-H460 lung; -60.2% (active) in the assay with HOP-92 NSCLC. The growth in the assay on NCI-H522 lung is -39.4% (active); in the assay on A549/ATCC NSCLC it was -35.8% (active); in the assay on 786-0 renal, -20.6% (active); in the assay on COLO 205 colon, -62.7% (active); with DU-145 prostate, 0.609% (active); in the assay on K-562 leukemia, 12.5%. Further, the growth in the assay with MALME-3M melanoma is 32%; in the assay with MDA-MB-231 breast, 5.47% (active); with RXF 393 renal, -60.1% (active); in the assay on SF-268 CNS, -26.8% (active); with SF-295 CNS, 27.7%; in the assay on SF-539 CNS, -49.3% (active). Further, the figures for the growth with UACC-257 melanoma and in the assay with M14 melanoma were 17.2% and 10.3%, respectively.
`CC[C@H](Nc1ncnc2nc[nH]c12)c1nc2cccc(F)c2c(=O)n1-c1ccccc1`: the growth was 93% with NCI-H23 lung; 93.3% in the assay with NCI-H226 lung; 42.9% in the assay on NCI-H322M lung; 75.6% with HOP-62 NSCLC; 79.9% with NCI-H460 lung; 49.2% in the assay with HOP-92 NSCLC. Moreover, the growth is 22.4% in the assay on NCI-H522 lung; 43.2% in the assay with A549/ATCC NSCLC; 37.5% with 786-0 renal; 96.1% with COLO 205 colon; 62.4% in the assay with DU-145 prostate; 83.6% in the assay with K-562 leukemia. Further, the growth in the assay on MALME-3M melanoma was 88.9%; with MDA-MB-231 breast, 89.1%; in the assay on RXF 393 renal, 2.02% (active); with SF-268 CNS, 71%; in the assay with SF-295 CNS it was 57.9%; in the assay on SF-539 CNS it was 102%. Further, the growth in the assay on UACC-257 melanoma was 39.9%; in the assay on M14 melanoma it was 85.3%.
As to `O=C1C=CC2(NN=C(c3ccccc3)N2c2ccc(Cl)cc2)c2cccc(O)c21` (stereo not given), the growth in the assay with NCI-H23 lung was 13.6%; with NCI-H226 lung, 60.5%; in the assay with NCI-H322M lung, 89.5%; in the assay with HOP-62 NSCLC, 26.5%; in the assay with NCI-H460 lung, 64.3%; in the assay with HOP-92 NSCLC it was 125%. Also, the growth was 51.1% in the assay on NCI-H522 lung; 22.3% in the assay on A549/ATCC NSCLC; 93.4% in the assay on 786-0 renal; 94.5% in the assay with COLO 205 colon; 51.9% with DU-145 prostate; 25.5% in the assay on K-562 leukemia. Besides, the growth in the assay with MALME-3M melanoma is 38.8%; in the assay on MDA-MB-231 breast, 77.4%; with RXF 393 renal, 119%; with SF-268 CNS, 57.3%; in the assay with SF-295 CNS it was 27.8%; in the assay with SF-539 CNS, 26.6%. For the same compound, the growth in the assay with UACC-257 melanoma was 5.85% (active); in the assay with M14 melanoma, 28.9%.
With `CCOc1ccc(N=C(C)Nc2ccc(OCC)cc2)cc1`, the growth in the assay with NCI-H23 lung is 102%; in the assay with NCI-H226 lung it was 110%; in the assay with NCI-H322M lung, 124%; in the assay with HOP-62 NSCLC, 109%; in the assay with NCI-H460 lung, 102%; in the assay with HOP-92 NSCLC, 81.9%. Also, the growth in the assay with NCI-H522 lung is 128%; with A549/ATCC NSCLC, 95.3%; in the assay with 786-0 renal, 104%; in the assay on COLO 205 colon, 102%; in the assay on DU-145 prostate, 114%; in the assay on K-562 leukemia it was 99.6%. Besides, the growth in the assay with MALME-3M melanoma is 117%; in the assay with MDA-MB-231 breast, 118%; in the assay on RXF 393 renal, 113%; in the assay on SF-268 CNS it was 88.8%; in the assay on SF-295 CNS, 107%; with SF-539 CNS it was 118%. The growth in the assay with UACC-257 melanoma was 104%; in the assay with M14 melanoma, 101%.
As for `CC/C(=C(\c1ccc(OCCN2CCCCCCC2)cc1)c1ccc(OC(=O)C2CCCCC2)cc1)c1ccc(Cl)cc1`, the growth with NCI-H23 lung was 99.4%; in the assay on NCI-H226 lung, 100%; in the assay with NCI-H322M lung, 80.9%; with HOP-62 NSCLC, 102%; in the assay on NCI-H460 lung it was 106%; with HOP-92 NSCLC, 90.3%. For the same compound, the growth with NCI-H522 lung is 89.4%; with A549/ATCC NSCLC it was 104%; with 786-0 renal, 104%; with COLO 205 colon, 123%; in the assay with DU-145 prostate it was 108%; in the assay with K-562 leukemia it was 84.8%. Also, the growth was 94.1% with MALME-3M melanoma; 93.3% in the assay on MDA-MB-231 breast; 110% in the assay with RXF 393 renal; 94.7% with SF-268 CNS; 104% in the assay on SF-295 CNS; 102% in the assay with SF-539 CNS. Besides, the figures for the growth in the assay with UACC-257 melanoma and in the assay with M14 melanoma were 87.3% and 91.1%, respectively.
Turning to `C=CCN(/C=C1/C(=O)O[C@H](COC)[C@@]2(C)C1=C(O)C(=O)C1=C2[C@H](OC(C)=O)C[C@]2(C)C(=O)CC[C@@H]12)CC=C`, the growth in the assay with NCI-H23 lung is 36.7%; in the assay with NCI-H226 lung, 24%; in the assay on NCI-H322M lung it was -15.1% (active); in the assay on HOP-62 NSCLC it was 16.5%; with NCI-H460 lung, 11.2%; in the assay with HOP-92 NSCLC, -3.58% (active). In addition, the growth in the assay on NCI-H522 lung is 13.5%; with A549/ATCC NSCLC it was 4.59% (active); in the assay on 786-0 renal it was 4.54% (active); in the assay on COLO 205 colon, 17.7%; in the assay on DU-145 prostate, 26.6%; with K-562 leukemia, 40.9%. Besides, the growth in the assay on MALME-3M melanoma was -1.8% (active); with MDA-MB-231 breast, 42%; with RXF 393 renal, -41.1% (active); with SF-268 CNS, 29.9%; in the assay on SF-295 CNS, 5.72% (active); in the assay with SF-539 CNS it was -19.1% (active). The growth in the assay on UACC-257 melanoma is 15.8%; in the assay on M14 melanoma it was 28.2%.
Regarding `CCCCOc1nc2cc(Cl)ccc2cc1/C=C/c1cc(/C=C/c2cc3ccc(Cl)cc3nc2OCCCC)n(-c2ccccc2)n1`, the growth with NCI-H23 lung was 83.3%; in the assay on NCI-H226 lung it was 75.1%; in the assay on NCI-H322M lung, 92.5%; in the assay with HOP-62 NSCLC, 32.3%; with NCI-H460 lung, 98.3%; in the assay with HOP-92 NSCLC, 76.8%. Further, the growth with NCI-H522 lung was 61%; in the assay on A549/ATCC NSCLC it was 75.4%; with 786-0 renal it was 64%; with COLO 205 colon, 88.3%; with DU-145 prostate, 101%; in the assay with K-562 leukemia, 91.7%. In addition, the growth in the assay with MALME-3M melanoma is 92.8%; in the assay with MDA-MB-231 breast, 82.3%; in the assay on RXF 393 renal, 81.6%; with SF-268 CNS it was 74.9%; in the assay with SF-295 CNS, 52.4%; in the assay with SF-539 CNS it was 91.9%. The growth in the assay with UACC-257 melanoma is 67%; with M14 melanoma it was 99.3%.
